Efflux pump mplx: inhibitors of Candida efflux pumps in yeast, primary screen, S. cerevisiae, Nile Red, multiplex; inhibition, % at 10 µM; hit rate 0.44% among 330,000; S. cerevisiae Candida pump triplex;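 active = plate passing quality check with inhibition over a set limit, or well fluorescence over plate mean plus 4 SD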;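 also: Nile Red retained in pooled yeast measured as flow cytometry median fluorescence; higher means more Nile Red kept so more efflux inhibition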
GRK2 aptamer HTS: compounds blocking aptamer binding on GRK2 – biochemical, human GRK2, bead flow cytometry, HTS, primary screen. hit rate 0.59% among 330,000. Beta-adrenergic receptor kinase 1 (Homo sapiens), P25098. inhibition of aptamer binding, % at 10 µM. FAM-aptamer displacement from GRK2;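 active = inhibition of aptamer binding above 40%, roughly 3 SD of noise, on plates passing a quality check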;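 also: median bead fluorescence of bound FAM aptamer so fluorescent compounds give negative values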
ATG4B inhibitor: ATG4B protease inhibitors, primary screen, biochemical, fluorescence, uHTS | Cysteine protease ATG4B (Homo sapiens), Q9Y4P1 | ATG4B cleavage of LC3-PLA2, NBD-HPC fluorescence, 1 h | inhibition, % at 8.33 µM | hit rate 0.51% among 340,000 | AID 504462, 2011; in the data active = inhibition above about 40%
Target sequence (Q9Y4P1 whole entry, looked up): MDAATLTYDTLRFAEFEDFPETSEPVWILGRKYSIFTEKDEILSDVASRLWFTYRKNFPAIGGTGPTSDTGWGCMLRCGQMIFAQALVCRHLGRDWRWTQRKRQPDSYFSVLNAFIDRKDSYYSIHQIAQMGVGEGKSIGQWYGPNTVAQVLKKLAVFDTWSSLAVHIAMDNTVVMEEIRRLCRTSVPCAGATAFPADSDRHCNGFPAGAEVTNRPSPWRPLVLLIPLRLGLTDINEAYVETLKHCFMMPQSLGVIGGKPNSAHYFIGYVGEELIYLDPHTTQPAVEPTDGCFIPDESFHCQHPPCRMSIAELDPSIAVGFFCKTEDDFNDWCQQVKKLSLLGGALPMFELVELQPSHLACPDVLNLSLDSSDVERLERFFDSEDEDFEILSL
Yeast superoxide: reduction of superoxide in aged yeast, primary screen, HTS | S. cerevisiae aged cells, superoxide DHE fluorescence; stronger effect = lower value | superoxide response (% of plate mean), % at 10 µM | hit rate 0.18% among 330,000;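 active = superoxide response under a set limit, about three screen SD below normal, cut at about 65% in these data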;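 also: yeast aged for seven days with compound at 30 °C before DHE staining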
GRK2 CP1: GRK2 aptamer-displacing inhibitors, retest, confirmation, biochemical, cherry pick 1, bead flow cytometry; AID 504451, 2011; bead-bound GRK2, FAM-aptamer displacement; aptamer displacement, % at 10 µM; hit rate 4% among 2,000; shares compounds with GRK2 aptamer HTS;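 active = aptamer displacement above 40%, near three times the noise of non-fluorescent compounds, on plates passing quality checks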;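 also: negative values mostly reflect intrinsic compound fluorescence rather than true enhancement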
Aptamer quench: quenches fluorescent RNA aptamer, GRK2 hit artifact. 110 tested, under 10 active. Fluorescent RNA aptamer beads, quenching, flow cytometry; stronger effect = higher value. AID 504521. fluorescence change (kMESF span), kMESF (test concentration not listed). shares compounds with GRK2 aptamer HTS;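 active = compounds whose bead fluorescence drops by more than 37 kMESF across the dose range, marking them as dye quenchers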
FAM quench CP1: quenches fluorescent RNA aptamer, GRK2 hit artifact; shares compounds with GRK2 aptamer HTS; Carboxyfluorescein RNA aptamer on beads, flow cytometry quenching; stronger effect = lower value; fluorescence response (% of DMSO), % at 10 µM; 2,000 tested, under 10 active; AID 504580;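 active = compounds that quench the bead-bound fluorescent RNA probe, cutting fluorescence to under half of the solvent control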;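 also: counterscreen run without GRK2 so only probe quenching by compound is measured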
GRK2 confirm 2: GRK2 aptamer-displacing inhibitors, hit retest, confirmation, biochemical, cherry pick 2, bead flow cytometry; inhibition of aptamer binding, % at 10 µM; bead-bound GRK2, FAM-aptamer displacement; 360 tested, under 10 active; shares compounds with GRK2 aptamer HTS; AID 504782, 2011;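 active = inhibition of aptamer binding above 40%, about triple the noise seen with nonglowing compounds, on plates passing quality control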;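 also: negative values mostly come from compounds that fluoresce themselves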
FAM quench CP2: counter-screen for GRK2 binding hits: quenchers of fluorescent RNA aptamer | shares compounds with GRK2 aptamer HTS | carboxyfluorescein RNA aptamer beads, flow cytometry quenching; stronger effect = lower value | fluorescence response vs DMSO, % at 10 µM | 360 tested, under 10 active | AID 588494;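 active = response vs DMSO under 50%, meaning signal dropped by over half, treated as fluorescence quencher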;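 also: labelled aptamer on streptavidin beads without GRK2 as a quench counter-screen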
Of the large screens only hits and unclear results are named; the others gave an inactive call (follow-up assays come after a bar, where shown). Compounds with a hit are over-represented: about 1.6% of the library has one in this group of screens.

CCC1CCCCN1C(=O)COC(=O)COc1ccc(Br)cc1 (configuration not stated)	none
O=C(CN1CCc2ccccc2C1)Nc1ccccc1C(F)(F)F	GRK2 aptamer HTS 48 | GRK2 CP1 inactive | FAM quench CP1 inactive
CCn1cc(-c2ccccc2)c(C(=O)O)c1-c1ccc(OC)cc1	none
Cc1cccc(C)c1NC(=O)CN(C)CC(=O)c1c(N)n(Cc2ccccc2)c(=O)n(C)c1=O	none | GRK2 CP1 inactive | FAM quench CP1 inactive
CN(CC(=O)Nc1ccc(S(=O)(=O)N2CCOCC2)cc1)Cc1ccc(F)cc1	none
c1ccc2nc(-c3ccc4c(c3)OCO4)ccc2c1	none
Cc1cc(C)c(OCC(=O)N2CCN(c3ncc(C(F)(F)F)cc3Cl)CC2)c(C)c1	GRK2 aptamer HTS 80 | GRK2 confirm 2 inactive | FAM quench CP2 inactive
COc1ccc(CNc2ncnc3c2[nH]c2cc(OC)c(OC)cc23)cc1	none
CCCCCC(=O)Nc1ccc(S(=O)(=O)Nc2cc(OC)nc(OC)n2)cc1	none
Cc1cc(C)c(OCCN2CCOCC2)c(Cl)c1	none
COC(OC)C1(CCc2ccccc2)NC(=O)NC1=O (configuration not stated)	none (no result: Efflux pump mplx, GRK2 aptamer HTS, Yeast superoxide)
Cc1ccc(C)c(N2CCN(C(=O)Cc3ccc(NC4=NC5CS(=O)(=O)CC5S4)cc3)CC2)c1 (configuration not stated)	none
O=c1c2c(ncn2C2CCCC2)n(Cc2ccccc2)c(=O)n1CCOc1ccc(Br)cc1	GRK2 aptamer HTS 100 | GRK2 confirm 2 inactive | FAM quench CP2 inactive
COc1ccc(N(C(=O)c2ccco2)S(=O)(=O)c2cccs2)cc1	GRK2 aptamer HTS 98 | GRK2 CP1 inactive | FAM quench CP1 inactive
CN(c1ccccc1)S(=O)(=O)c1cccc(C(=O)OCC(=O)NCCCN2CCCC2=O)c1	none
COc1ccc(OC)c2nc(-c3ccc4c(c3)OCO4)ccc12	GRK2 aptamer HTS 42 | GRK2 confirm 2 inactive | FAM quench CP2 inactive
COc1ccc(C2CC(c3cccs3)=NN2C(=O)c2ccc(Br)o2)cc1 (configuration not stated)	GRK2 aptamer HTS 86.0 | GRK2 confirm 2 inactive | FAM quench CP2 inactive
COc1ccc(S(=O)(=O)Nc2ccc3c(c2)n(C)c(=O)n3C)cc1	none | GRK2 CP1 inactive | FAM quench CP1 inactive
COC(=O)C1=C(C)N=c2s/c(=C/c3cccs3)c(=O)n2C1c1cccs1 (configuration not stated)	GRK2 aptamer HTS 56.0 | GRK2 CP1 inactive | FAM quench CP1 inactive
CN1C/C(=C/c2ccsc2)C(=O)/C(=C/c2ccsc2)C1	GRK2 aptamer HTS 63 | GRK2 CP1 inactive | FAM quench CP1 inactive
Cc1ccc(NC(=O)c2cc(N3C(=O)C=CC3=O)ccc2N2CCOCC2)cc1Cl	GRK2 aptamer HTS 71.0 | GRK2 CP1 inactive | FAM quench CP1 inactive
Cc1ccc(C(=O)Nc2cccc(C(F)(F)F)c2)cc1NC(=O)c1c[nH]c2cc(C(F)(F)F)ccc2c1=O	none | GRK2 CP1 inactive | FAM quench CP1 inactive
Cc1ccc(N2C(=O)[C@@H]3C(c4cccnc4)=NO[C@@H]3C2=O)cc1	none
NNC(=O)CCCCCCCCCCOCCCCO	none
Cc1ccc(-n2nc3c(N4CCC(C(=O)N5CCN(C)CC5)CC4)nnc(C)c3c2C)cc1	none
CC(=O)OC(c1nc2ccccc2c(=O)n1C1CC2(OC1=O)c1ccccc1N1C(=O)C(C)(C)N(O)C12)C(C)C (configuration not stated)	none
Cc1ccccc1NS(=O)(=O)c1ccc(C(=O)N(C)CC(=O)Nc2ccccc2Br)cc1	none
COc1cc(/C=C/C(=O)NC(=O)c2ccccc2O)ccc1O	none
O=C(c1ccco1)N1CCN(C(=O)c2cccn3c(=O)c4c5c(sc4nc23)CCCC5)CC1	none (no result: Efflux pump mplx, GRK2 aptamer HTS, Yeast superoxide)
Cc1cccc(NC(=O)CCS(=O)(=O)c2ccc(Cl)cc2)c1	none | GRK2 confirm 2 inactive | FAM quench CP2 inactive
CCOC(=O)c1n[nH]c2ccccc12	none
O=C(CCn1cnc2ccccc21)N/N=C/c1ccccc1O	none
O=C(CN1C(=O)NC2(CCCc3ccccc32)C1=O)c1ccc(Br)cc1 (configuration not stated)	none
O=C(CN1CCN(C(=O)c2cccc(-n3cnnn3)c2)CC1)Nc1ccccc1Cl	none
CN1CCN(CC(=O)Nc2ccccc2C(F)(F)F)CC1	none
CCOC(=O)c1cnc2cc(C)nn2c1C	none
CN(C(=O)c1ccccc1C(=O)OCC(=O)c1ccccc1)c1ccccc1	GRK2 aptamer HTS 75 | GRK2 CP1 inactive | FAM quench CP1 inactive
O=C(COC(=O)/C=C/c1ccco1)Nc1ccccc1	none
Oc1c(Br)cc(C=Nc2ccc3nc(-c4ccccc4)[nH]c3c2)c(O)c1Br	none
COc1ccc(C(C(=O)NC2CCCC2)N(C(=O)c2snc(-c3ccc(F)cc3)c2N)c2ccc(F)cc2)cc1 (configuration not stated)	GRK2 aptamer HTS 72 | GRK2 CP1 inactive | FAM quench CP1 inactive
O=C1c2nccnc2C(=O)N1c1ccc(C(F)(F)F)cc1	GRK2 aptamer HTS 57 | GRK2 CP1 inactive | FAM quench CP1 inactive
O=C(OCCOc1ccccc1)c1n[nH]c2ccccc12	GRK2 aptamer HTS 78 | GRK2 CP1 inactive | FAM quench CP1 inactive
Cc1ccc(NC(=O)CS(=O)CC(=O)Nc2ccc(N3CCOCC3)cc2)cc1Cl (configuration not stated)	GRK2 aptamer HTS 70.0 | GRK2 CP1 inactive | FAM quench CP1 inactive
O=C(COC(=O)Cc1ccc(F)cc1)NCc1ccco1	GRK2 aptamer HTS 52.0 | GRK2 CP1 inactive | FAM quench CP1 inactive
Cc1cccn2c(=O)c(/C=C(\C#N)C(=O)NCc3ccco3)c(N3CCCCCC3)nc12	none
COc1ccc(N(CC(=O)Nc2ccccc2OC)S(=O)(=O)c2ccc(OC)c(OC)c2)cc1	none
O=C(NC1CCCCC1)c1cc(S(=O)(=O)N2CCCCC2)ccc1N1CCOCC1	GRK2 aptamer HTS 42 | GRK2 CP1 inactive | FAM quench CP1 inactive
O=C(CC1C(=O)NCCN1C(=O)Nc1ccc(F)cc1F)Nc1cc(Cl)ccc1Cl (configuration not stated)	none

Bioassay records (PubChem BioAssay)
